The record followed here is PubChem BioAssay AID2314 (National Center for Advancing Translational Sciences (NCATS), 2010).

SMILES strings stand for the structures. Screen size: about 300,000 compounds; about 37,000 (12%) were called active. No stated cut-off is given here; in the data, active means max response mostly above about 13% (no sharp cut-off); inactive means mostly below about 14%. For the sample, actives were picked, then their nearest neighbours and some compounds at random.

A short description of this test: Cycloheximide Counterscreen for Small Molecule Inhibitors of Shiga Toxin. Further: read at 38.3 µM for the half of the compounds with a filed dose; 0% is about no effect. The conditions noted are these: cell reporter, cycloheximide protein synthesis inhibition counterscreen; hits give high values. A general note: A counterscreen serves to expose hits that act by an unwanted route or on another target.
Regarding `CC(NC(=O)C(=O)Nc1nccs1)c1ccccc1` (configuration not stated), the max response is -0.875% (inactive).
On to `COc1ccccc1NC(=O)C1CCCN1S(=O)(=O)c1ccc(Cl)cc1` (configuration not stated), for which the max response was 0.961% (inactive).
The result for `Cc1ccc(C)c(N2CCN(C(=O)CCCCCn3c(=S)[nH]c4ccc(N5CCOCC5)cc4c3=O)CC2)c1` reads 9.94% (inactive); that for `COc1ccc(CCNC(=O)c2cc(-c3ccc4c(c3)OCO4)on2)cc1OC`, -2.19% (inactive); that for `CN(C)/C=C(/C(=O)c1ccc(Cl)cc1)S(=O)(=O)c1ccccc1`, 50.5% (active).
In the case of `CCOC(=O)c1csc(NC(=O)c2ccc(S(=O)(=O)N3CCCC3)cc2)n1` it was -1.54% (inactive).
Turning to `CCOC(=O)/C(=C\c1ccc([N+](=O)[O-])cc1)C(=O)c1cc(C(C)=O)c(Nc2ccccc2)s1`, the max response is -4.46% (inactive).
In the case of `CCc1ccc(-c2cc(C)no2)cc1S(=O)(=O)NCCc1ccc(S(N)(=O)=O)cc1` it was -3.78% (inactive).
`Cc1cnc(NC(=O)CSc2nnc(-c3ccccc3)n2Cc2ccccc2)s1`: the max response is -3.18% (inactive).
For `NC(=O)CN1CCCC1c1ccc2c(c1)OCCO2` (configuration not stated), the max response is 10.4% (inactive).
In the case of `CCN(CC)S(=O)(=O)c1ccc(Cl)c(C(=O)NC(C)C(c2cccs2)N2CCCC2)c1` (configuration not stated) it was 3.13% (inactive).
The result for `CC(=O)Oc1ccccc1C(=O)Nc1ncc([N+](=O)[O-])s1` reads 29.9% (active).
In the case of `Cc1cc(Cl)ccc1C(=O)C1CCCN(C(=O)CCN2CCCO2)C1` (configuration not stated) it was -2.88% (inactive); in that of `O=C(C(=O)N1CCc2ccccc2C1)c1c[nH]c2ccccc12`, 10.7% (inactive).
Take `CSc1nc(-c2ccco2)nn1C(=O)c1ccccc1Cl`: the max response was 1.46% (inactive).
Regarding `CCc1nc(N2CCN(C(C)=O)CC2)c2c3c(sc2n1)CCCC3`, the max response is 1.8% (inactive).
Regarding `O=S(=O)(NC1CC1)c1ccc(Cl)cc1`, the max response was -3.78% (inactive).
The result for `CCOC(=O)C1=C(C)Nc2nc3ccccc3n2C1c1cccs1` (configuration not stated) reads -3.92% (inactive); that for `CCCCn1c(=O)c(CCC(=O)OCC(=O)Nc2ccc(C)c(Cl)c2)nc2ccccc21`, -1.67% (inactive); that for `O=C(C1CCCO1)N1CCN(C(=S)Nc2cccc(Cl)c2)CC1` (configuration not stated), 2.71% (inactive).
Regarding `CCc1ccc(NC(=O)CN2C(=O)CSC2=O)cc1`, the max response is 24.5% (active).
In the case of `Cc1ccc(C(C)C)c(OCCSc2nc3ccccc3n2CC(=O)O)c1` it was -3.05% (inactive); in that of `CCC(=C/c1sc2ccc3ccccc3c2[n+]1C)/C=C1\Sc2ccc3ccccc3c2N1C`, -3.42% (inactive); in that of `Cc1ccc2cc(/C=N/Nc3ccc(C(=O)O)cc3)c(Cl)nc2c1`, 33.1% (active).
As for `CCOC(=O)c1c(NC(=O)CNC2CCCc3ccccc32)sc(C(N)=O)c1C` (configuration not stated), the max response was 9.96% (inactive).
The result for `COCCn1c(C)cc(C2=NNC(=Nc3ccc(F)cc3)SC2)c1C` reads 31.2% (active); that for `CCOC(=O)c1ccc(NC(=S)N2CCN(c3ccccn3)CC2)cc1`, -2.76% (inactive); that for `Cc1cc(C(=O)NNS(=O)(=O)c2ccccc2C(F)(F)F)nn1C(C)(C)C`, 7.74% (inactive).
The result for `COc1cccc(N(CC(=O)N2CCc3ccccc3C2)S(C)(=O)=O)c1` reads -1.63% (inactive); that for `COc1ccc(-c2[nH]nc(-c3ccccc3)c2-c2nc3ccccc3[nH]2)cc1`, -1.76% (inactive).
On to `CCc1ccc(C(CNc2nc(C(F)(F)F)nc3ccccc23)N(C)C)cc1` (configuration not stated), for which the max response is -6.3% (inactive).
In the case of `C=CCCN(C(Cc1ccccc1)C(=O)OC)S(=O)(=O)c1cc(Br)ccc1Br` (configuration not stated) it was -0.573% (inactive); in that of `COc1ccc(O)c(C(=O)c2cnc3c(c2)c(-c2ccc(F)cc2)c(C#N)c(=O)n3C)c1`, 11.3% (inactive); in that of `OCCC1CN(Cc2ccc(Oc3ncccn3)cc2)CCN1CCc1ccccc1` (configuration not stated), 14.5% (active).
With `Cc1ccc(S(=O)(=O)NCCC(=O)Nc2ccc(C)c(Cl)c2)cc1C`, the max response is -4.03% (inactive).
Regarding `O=C(N/N=C/c1ccc2c(c1)OCO2)c1ccc(Cn2cc([N+](=O)[O-])cn2)o1`, the max response was 12.3% (inactive).
The result for `O=C(Cc1cccc2ccccc12)NNC(=O)Nc1ccc(Cl)cc1` reads 28.4% (active).
The result for `CCc1cccc2c(=O)c(C(=O)NCCCOC)c[nH]c12` reads -0.768% (inactive); that for `Cc1nn(CC(=O)Nc2ccc(F)cc2)c(=O)c2ccccc12`, 6.83% (inactive); that for `CN(C)C(=O)c1coc2nc3ccccc3nc12`, 4.74% (inactive).
Consider `Cc1ccccc1-c1ccc(C(=O)O)s1`, for which the max response was 27.3% (inactive).
The result for `CCOC(=O)c1ccc(NC(=S)Nc2cc(C)cc(C)n2)cc1` reads -2.45% (inactive); that for `O=C(NNC(=O)c1cccnc1)Nc1ccccc1`, 4.83% (inactive).
The result for `CC(NC(=O)COc1cccnc1[N+](=O)[O-])c1ccc(Cl)cc1Cl` (configuration not stated) reads -5.73% (inactive); that for `Cc1ccc(SCC(=O)c2cc(C)c(OC(=S)N(C)C)c(C)c2)cc1`, 26.1% (active); that for `COc1cc(OC)c(C(=O)NC2CC(C)(C)NC(C)(C)C2)cc1OC`, -1.33% (inactive).
In the case of `CC(=O)c1nn(-c2cccc(C(F)(F)F)c2)c(=O)[nH]c1=O` it was -1.16% (inactive); in that of `N=C1C(c2nc3ccccc3s2)=C(O)CN1NC(=O)c1ccc([N+](=O)[O-])cc1`, 38.2% (active); in that of `O=C(COC(=O)CCc1nc2ccccc2c(=O)[nH]1)Nc1ccc(N2CCOCC2)cc1`, 2.13% (inactive).
On to `CN=C1S/C(=C\c2c(OC)cc(OC)cc2OC)C(=O)N1C`, for which the max response was -4.61% (inactive).
The result for `Cc1csc(NC(=S)Nc2cccc(Cl)c2)n1` reads 41.1% (active); that for `CC(=O)NCCc1nc2cc(NC(=O)c3ccccc3)ccc2n1C`, 20.2% (inactive).
`CCCOc1cccc(C(=O)NCCCNC(=O)c2cccnc2)c1`: the max response was -1.77% (inactive).
For `COc1ccc(C(CNC(=O)COc2ccc([N+](=O)[O-])cc2)N2CCCCC2)cc1` (configuration not stated), the max response was -2.15% (inactive).
As for `COC(=O)c1ccc(NC(=S)Nc2cccc(C)n2)cc1`, the max response is 10.2% (inactive).
Turning to `O=C(NCc1ccco1)c1nn2cccnc2c1Cl`, the max response was 7.86% (inactive).
Regarding `CC(NC(=O)c1ccco1)c1ccc2c(c1)OCO2` (configuration not stated), the max response was -2.24% (inactive).
For the compound `CC(C)(C)C(=O)OCc1nc(-c2ccc(O)c(O)c2)cs1`, the max response is 5.11% (inactive).
For `Cc1cccc(N(CC(=O)N2CCOCC2)S(C)(=O)=O)c1`, the max response is -1.89% (inactive).
As to `Cc1ccc(-c2cc(=O)c3ccc(F)cc3[nH]2)cc1`, the max response is 6.8% (active).
On to `COCc1nnc(NC(=O)c2ccc3c(c2)OCO3)s1`, for which the max response was 45.3% (active).
On to `C=CCn1c(C)cc(C2=NNC(=NCC)SC2)c1C`, for which the max response is -12% (inactive).
`CC[n+]1c(C)n(-c2ccccc2)c2ccc(NC(C)=O)cc21`: the max response was 8.88% (inactive).
Regarding `COc1ccc(-c2nnc(SC(C)C#N)o2)cc1` (configuration not stated), the max response was 27.2% (inactive).
In the case of `O=C(c1ccc2c(c1)OCO2)N1CCNc2ccccc2C1` it was 3.63% (inactive).
As to `CC1CCC(NC(=O)c2ccc(N3CCCC3=O)cc2)CC1` (configuration not stated), the max response was 40.8% (active).
The result for `Cc1ccc(S(=O)(=O)CCC(=O)OCc2ccccc2)cc1` reads 0.648% (inactive); that for `COCc1cc(C)nc(SCC(=O)Nc2cccc(C)c2)c1C#N`, 5.77% (inactive); that for `CNC(=S)N1N=C(c2ccccc2)CC1c1ccc(Br)cc1` (configuration not stated), 12.1% (inactive).
For `Cc1ccc(S(=O)(=O)c2ccc(Oc3ccccc3)cc2)cc1`, the max response was -0.97% (inactive).
The result for `COCCN(C(=O)CCC(=O)Nc1nccs1)C(C(=O)NCCC(C)C)c1ccc(F)cc1` (configuration not stated) reads -2.06% (inactive); that for `Cc1ccc(S(=O)(=O)N2CCC3(CC2)OCCO3)c(C)c1`, -3.35% (inactive).
For the compound `C=CCn1c(=S)[nH]c2scc(-c3ccco3)c2c1=O`, the max response is -1.66% (inactive).
The result for `COc1ccc(CNC(=O)C2CCN(S(=O)(=O)c3ccc(SC)cc3)CC2)cc1` reads 10.4% (inactive); that for `Cc1ccc2c(CC(=O)NCc3cccs3)coc2c1`, 29.3% (active).
Take `COc1cccc(NC(=O)COc2cc(C)cc3oc(=O)cc(C)c23)c1`: the max response was -6.8% (inactive).
In the case of `CC(C)CCNC(=O)c1ccc2c(Cl)c3c(nc2c1)CCC3` it was 48.4% (active).
With `O=C(Nc1ccc2c(c1)C(=O)OC2)Nc1cccc2ccccc12`, the max response is 8.24% (inactive).
The result for `CCOc1c2ccc(C(=O)NCc3ccc(OC(F)(F)F)cc3)cc2nn1C` reads -3.46% (inactive); that for `Cc1ccc(N/C=C/C(=O)c2ccccc2)cc1C`, 45.6% (active).
The result for `COc1ccc(OCCn2ccnc2C)cc1` reads -3.23% (inactive); that for `CC1C(=O)Nc2ccccc2N1C(=O)c1ccc(F)cc1F` (configuration not stated), 1.08% (inactive); that for `O=C(Nc1ccncc1)c1ccc(Cl)c([N+](=O)[O-])c1`, -2.17% (inactive).
The result for `COc1cccc(/C=C2\C=C(c3ccc(C)cc3)OC2=O)c1OC(C)=O` reads 1.6% (inactive); that for `CC1=NN(Cc2ccccc2)C(=O)/C1=C/c1ccc(N(C)C)cc1`, 3.72% (inactive); that for `CCN(CC)S(=O)(=O)c1ccc2nc(COC(=O)c3n[nH]c4ccccc34)[nH]c2c1`, -0.99% (inactive).
In the case of `COc1cc(/C=N/NC(=O)c2ccccc2)ccc1OS(=O)(=O)c1ccccc1`, the max response is 10% (inactive).
Consider `CCCCNC(=S)NNC(=O)c1cc(C)on1`, for which the max response is -1.9% (inactive).
The result for `CC[C@H](C)[C@H](NC(=O)[C@@H](N)CCC(=O)O)C(=O)N[C@@H](CC(C)C)C(=O)N[C@@H](CC(=O)O)C(=O)N[C@H](C(=O)N1CCC[C@H]1C(=O)N[C@@H](CO)C(=O)N[C@H](C(=O)O)[C@@H](C)O)C(C)C` reads 0.56% (inactive).
In the case of `O=C(O)/C(=C/c1cccnc1)NC(=O)c1ccccc1` it was 0.766% (inactive).
In the case of `Cc1n[nH]c(=O)n1-c1ccc(Oc2ccccc2)cc1` it was 16.2% (active); in that of `COc1cc(C(=O)NN(CCC#N)C2=NS(=O)(=O)c3ccccc32)cc(OC)c1OC`, -4.44% (inactive); in that of `CCOC(=O)c1c(-c2ccccc2)oc2cc(Br)c(O)cc12`, -1.41% (inactive).
In the case of `N#C/C(=C/c1ccc(N2CCCCC2)o1)C(=O)NCCc1c[nH]c2ccccc12`, the max response is -3.38% (inactive).
For the compound `COc1cc(-c2nnn(CC(=O)NCc3ccccc3)n2)cc(OC)c1OC`, the max response was -0.552% (inactive).
The result for `C=C(C)CSc1nc(N)c2c3c(sc2n1)CCC3` reads 18.4% (active); that for `CSc1ccc(C#N)cc1NC(=O)c1ccc(Cl)cc1`, 6.79% (inactive).
